Growth data for 38 compounds are collected here from PubChem BioAssay (NCI).

Where “and” joins values, the source holds several entries; their conditions need not be identical. Equal entries are not always repeated. About 83,000 compounds went through this panel and 20% of them were active in at least one assay; those are over-represented in the sample as a whole.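 Note: values are percent growth. 100 is the growth of untreated cells, values between 100 and 0 indicate rising inhibition; between -100 and 0 indicates cell death.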 Calls of active or inactive are those of the source. How the source made its calls: active means growth percent below 10; inactive means the rest.

The experiment has as its system MCF7 breast. In words: NCI-60 one-dose screen, 48 h (100 = growth as untreated, 0 = no growth, -100 = all killed). To be noted: 10 µM unless noted.
Take `CSc1nc(Br)nc2ncn(C3CC(Oc4ccc(C)cc4)C(COc4ccc(C)cc4)O3)c12` (stereo not drawn): the growth was 64.8% [100 µM] (inactive) and -36.2% [100 µM] (active).

Consider `COC(=O)c1cc(C#N)[nH]c1-c1ccsc1`, for which the growth is 9.03% [100 µM] (active) and -89.1% [100 µM] (active).

As to `CCn1c2c(c3ccccc3c1=O)C(=O)c1ccccc1-2`, the growth is 71.7% [100 µM] (inactive) and 21% [100 µM] (inactive).

As to `CC(C)O/N=C/c1cc(NC(=S)OC(C)C)ccc1Cl`, the growth is -77.4% [100 µM] (active) and 3.65% [100 µM] (active).

As for `NC(N)=Nc1ccc(CC(N)C(=O)O)cc1` (stereo not drawn), the growth was 93.7% [12.5 µM] (inactive) and 76.9% [12.5 µM] (inactive).

Consider `CC1(C)S[C@H](CN)N[C@H]1C(=O)OC(c1ccccc1)c1ccccc1`, for which the growth is -8.91% [100 µM] (active) and -100% [100 µM] (active).

On to `O=C1CC(c2ccccc2)NCCCCN2CC(CN1)C(C(O)c1ccccc1)C2=O` (stereo not drawn), for which the growth was 97.3% [100 µM] (inactive) and 76% [100 µM] (inactive).

Regarding `CCCCCCSC[C@H](OC(C)=O)[C@@H](OC(C)=O)[C@@H](OC(C)=O)[C@@H](COC(C)=O)OC(C)=O`, the growth was 28.8% [100 µM] (inactive) and 79.7% [100 µM] (inactive).

Take `CC(=N\N=C\c1ccccn1)/C(C)=N/N=C/c1ccccn1`: the growth is 76.4% [100 µM] (inactive) and 78.5% [100 µM] (inactive).

Take `OCc1ccccc1OC1OC(CO)C(O)C(O)C1O` (stereo not drawn): the growth was 120% [100 µM] (inactive) and 82.9% [100 µM] (inactive).

For `Clc1ccc(C2C3COc4ccccc4C3=NN2c2ccccc2)cc1` (stereo not drawn), the growth is 12.9% [100 µM] (inactive) and -27.8% [100 µM] (active).

For `O=C(Nc1cccc(NC(=O)C(=O)C2CCC3=C(Sc4ccccc4N3)C2=O)n1)C(=O)C1CCC2=C(Sc3ccccc3N2)C1=O` (stereo not drawn), the growth is 51.4% [100 µM] (inactive) and 4.4% [100 µM] (active).

With `Cn1c2c(c3ccccc3c1=O)C(=O)c1ccccc1-2`, the growth was 26.8% [100 µM] (inactive) and 7.69% [100 µM] (active).

`N#Cc1nc(-c2cccc(-c3nc(C#N)c(N)o3)n2)oc1N`: the growth was 58.8% [100 µM] (inactive) and -19.4% [100 µM] (active).

On to `C[C@@H]1CC[C@H]2C(C)(C)[C@H]3C[C@@]12CC[C@@]3(C)O`, for which the growth was 93.1% [100 µM] (inactive) and -100% [100 µM] (active).

`Cc1coc2c1C(OC(=O)C(C)C)C1(C)C(C)CCC(O)C1C2=O` (stereo not drawn): the growth was 21.2% [100 µM] (inactive) and 6.5% [100 µM] (active).

For the compound `COC(=O)C(=O)C(C(=O)C(=O)Nc1ccccc1OC)c1nc2ccc([N+](=O)[O-])cc2[nH]c1=O` (stereo not drawn), the growth is 43% [100 µM] (inactive) and 41.8% [100 µM] (inactive).

For `Cc1ccc(/C=N/Nc2nncc3ccccc23)s1`, the growth was 19% [100 µM] (inactive) and 4.27% [100 µM] (active).

On to `C=C1C(=O)O[C@@H]2C[C@@]3(C)CC(=O)C=C(C)[C@@H]3C[C@H]12`, for which the growth was -74.2% [100 µM] (active) and -78.3% [100 µM] (active).

As for `COC(=O)/C=C\C(C#N)(C#N)N=Cc1ccsc1`, the growth is -73.8% [100 µM] (active) and -39.1% [100 µM] (active).

Turning to `COC(=O)C(C(=O)C(=O)Nc1c(C)cccc1C(C)(C)C)c1nc2ccc(Cl)cc2[nH]c1=O` (stereo not drawn), the growth is 69.9% [100 µM] (inactive) and 60.9% [100 µM] (inactive).

For `COc1ccc2c(C)cc(N/N=C/c3ccc(C)s3)nc2c1`, the growth was -55.5% [100 µM] (active) and -100% [100 µM] (active).

Consider `CCOC(=O)c1cc(C)nc2c1c(=O)n(-c1ccccc1)c(=O)n2CCCCN1CCN(c2ncccn2)CC1`, for which the growth was 100% [100 µM] (inactive) and 90.8% [100 µM] (inactive).

As to `C=CC(COC(=O)C(C)(C)OC(C)=O)c1ccc(OC(=O)C(C)C)c(OC)c1` (stereo not drawn), the growth is -68.4% [100 µM] (active) and -69% [100 µM] (active).

In the case of `CCC/C(Cl)=N/OC(=O)Nc1cccc(F)c1`, the growth is -73.4% [100 µM] (active) and -100% [100 µM] (active).

For the compound `O=C1NC(N/N=C\C(O)C(O)C(O)C(O)CO)=N/C1=C\c1ccc(Cl)cc1` (stereo not drawn), the growth was 58.4% [100 µM] (inactive) and 13.9% [100 µM] (inactive).

`O=C1c2ccccc2-c2c1c1ccccc1c(=O)n2-c1cccnc1`: the growth was 21.1% [100 µM] (inactive) and 3.24% [100 µM] (active).

In the case of `C=C(C)C1CC2(C)C(C)CC(OC(=O)/C(C)=C\C)CC2C(OC(=O)/C(C)=C\C)C1O` (stereo not drawn), the growth was -15.7% [100 µM] (active) and -14.3% [100 µM] (active).

As to `Cc1ccc(/C=C2/N=C(N/N=C\c3ccccc3)NC2=O)cc1`, the growth is 1.56% [100 µM] (active) and 22.5% [100 µM] (inactive).

`COC(=O)C(Cc1nc2ccccc2[nH]c1=O)C(=O)C(=O)Nc1cc(C(F)(F)F)ccc1Cl` (stereo not drawn): the growth was -91.8% [100 µM] (active) and 0% [100 µM] (active).

Take `CC(C)CCCC(C)[C@H]1CC[C@H]2[C@@H]3CC[C@H]4C[C@@H](CCC=C(c5cc(Cl)c(O)c(C(=O)O)c5)c5cc(Cl)c(O)c(C(=O)O)c5)CC[C@]4(C)[C@H]3CC[C@]12C` (stereo partly drawn) (tested in a mixture with another compound): the growth was 97.3% [50 µM] (inactive).

For the compound `Cc1ccc2c(/C=C/c3ccc(N(C)C)cc3)ccc(C(C)C)cc1-2`, the growth was 57.7% [100 µM] (inactive) and 75.6% [100 µM] (inactive).

Take `CC(C)=CCc1c(OC(=O)c2c(C)cc(O)cc2O)cc(CO)c(CO)c1O`: the growth is -58.6% [100 µM] (active) and -100% [100 µM] (active).

With `Cc1ccc(OCC2OC(n3cnc4nc(Cl)nc(Cl)c43)CC2Oc2ccc(C)cc2)cc1` (stereo not drawn), the growth is 0.206% [100 µM] (active) and -99.2% [100 µM] (active).

On to `N#Cc1nc(C(F)(F)F)oc1N`, for which the growth was 66.3% [100 µM] (inactive) and 98.4% [100 µM] (inactive).

Turning to `COC(=O)C(=O)C(C(=O)C(=O)Nc1nc2ccc(C)cc2s1)c1nc2ccc([N+](=O)[O-])cc2[nH]c1=O` (stereo not drawn), the growth was 60.3% [100 µM] (inactive) and 57.7% [100 µM] (inactive).

Turning to `C=CCNC1=C2C[C@@H](C)C[C@@H](OC)[C@@H](OC(=O)CCCN)[C@H](C)/C=C(\C)[C@@H](OC(N)=O)[C@H](OC)/C=C\C=C(/C)C(=O)NC(=CC1=O)C2=O`, the growth is -82% [100 µM] (active) and -94.9% [100 µM] (active).

Consider `Cc1cc2nn(C3CCCO3)nc2cc1C` (stereo not drawn), for which the growth was 79.7% [100 µM] (inactive) and 92.9% [100 µM] (inactive).
